Compound activity as filed in PubChem BioAssay.
GDH-TPI counter – counter-screen for M. tuberculosis FBA inhibitors: GDH-TPI coupled enzymes; GDH-TPI coupled enzyme counterscreen, NADH absorbance; inhibition, % at 4.8 µM; 1.2% of 360,000 active; AID 588335; in the data active = inhibition above about 30%;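 also: 0% = DMSO wells and 100% = wells lacking the enzyme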
RecA splice inh – inhibitors of M. tuberculosis RecA intein splicing; cell-free RecA intein splicing, fluorescence; inhibition, % (concentration not given with the values); 0.75% of 290,000 active; AID 2221; in the data active = inhibition above about 30%; inconclusive = no clear call, values can overlap the other calls;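 also: 0% = vehicle wells and 100% = reference inhibitor control wells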
UGM FP inh – blocks M. tuberculosis UGM enzyme. P9WIQ1. purified UGM, fluorescence polarization probe displacement. inhibition, % at 10 µM. 0.06% of 320,000 active; in the data active = inhibition above about 10%, passing the limit was not always enough; inconclusive = no clear call, values can overlap the other calls
Target sequence (P9WIQ1 whole entry, looked up): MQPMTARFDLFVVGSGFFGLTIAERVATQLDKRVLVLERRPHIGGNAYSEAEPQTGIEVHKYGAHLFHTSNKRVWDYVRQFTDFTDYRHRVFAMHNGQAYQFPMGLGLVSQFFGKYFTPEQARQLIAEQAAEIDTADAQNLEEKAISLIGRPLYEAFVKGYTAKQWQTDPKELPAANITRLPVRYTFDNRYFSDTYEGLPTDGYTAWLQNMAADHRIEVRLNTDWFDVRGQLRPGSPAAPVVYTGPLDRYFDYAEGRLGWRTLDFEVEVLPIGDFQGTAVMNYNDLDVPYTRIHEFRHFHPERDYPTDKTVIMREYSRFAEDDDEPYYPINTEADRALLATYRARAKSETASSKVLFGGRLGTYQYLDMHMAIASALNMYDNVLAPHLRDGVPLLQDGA
Mtb betalactam – beta-lactam sensitization of Mtb H37Rv; M. tuberculosis H37Rv growth with meropenem, percent inhibition; inhibition, % at 25 µM; 0.27% of 330,000 active; call rule not given here;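 also: growth measured after seven days incubation then overnight dye step; 0% = bacteria only wells and 100% = bacteria with antibiotic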
Mtb FBA inh – Mtb fructose-bisphosphate aldolase inhibition | 2.3% of 360,000 active | P9WQA3 | AID 588726 | purified M. tuberculosis FBA, fluorescence read-out | inhibition, % at 1 µM; in the data active = inhibition above about 27%;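 also: 0% = vehicle and 100% = reference inhibitor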
Rv3671c inh – Rv3671c (M. tuberculosis) protease inhibition | inhibition, % at 5.96 µM | 0.048% of 320,000 active | P9WHR9 | AID 2606; in the data active = inhibition above about 38%;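 also: extracellular domain of Rv3671c used as enzyme; 0% = enzyme with DMSO and 100% = no enzyme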
* = called active by the depositor; i = inactive; ? = inconclusive; . = no result given; + = active, no number. Shown are actives, neighbours in structure and some others; about 4% of the full set was active somewhere.

SMILES	GDH-TPI counter	RecA splice inh	UGM FP inh	Mtb betalactam	Mtb FBA inh	Rv3671c inh
CCCCn1nnnc1C(c1ccc(OC)cc1)N1CCN(C/C=C/c2ccccc2)CC1 (stereo not drawn)	.	.	.	.	-1	.
O=C(NCc1ccco1)c1cnc2sccn2c1=O	33*	-3	2	-4	1	4
O=C(O)c1cccc(-c2ccc(/C=N/Nc3ccc([N+](=O)[O-])cc3)o2)c1	33*	-5	1	53	-42	6
Cc1ccc(C(=O)NN=Cc2ccc3c(c2)OCO3)cc1	35*	.	.	.	0	.
N#C/C(=C\c1ccc(-c2ccccc2[N+](=O)[O-])o1)C(N)=O	41*	2	2	-8	-4	11
CN(c1ccccc1)c1ccc(/C=N/N2CCOCC2)cc1	31*	-6	0	3	0	-1
Cc1ccc2nc3c(cc(C(=O)NCCCn4ccnc4)n3C)c(=O)n2c1	16	i	-2	6	+	3
O=S(=O)(c1cccc(F)c1)N1CCc2sccc2C1c1ccc(OC(F)(F)F)cc1 (stereo not drawn)	-1	3	0	2	1	-3
Cc1ccc(C)c(OCC(=O)N2CCN(c3ncccn3)CC2)c1	-7	.	-2	-5	4	1
COc1cccc(N2CCN(S(=O)(=O)c3ccc4c(c3)N(C(C)=O)CCO4)CC2)c1	10	-1	0	-2	6	-6
O=[N+]([O-])c1ccc(SCCc2ccccn2)cc1	13	3	0	-2	-2	-3
Cc1ccc(C2=N/C(=C/N3CCOCC3)C(=O)O2)cc1	38*	0	2	-2	5	9
COc1cc2cc(CN(CCO)C(=O)c3cccs3)c(=O)[nH]c2cc1OC	37*	-2	-1	.	14	-3
Cc1nc2c(C)cccc2c2c1CCN2c1ccccc1F	10	-23	-1	-6	113*	5
Cc1c(C(=O)NCc2cccc(C(F)(F)F)c2)sc(=O)n1Cc1cccc(F)c1	-4	.	.	.	-2	.
CC(=O)c1ccc(NC(=O)/C(=C\c2cccs2)NC(=O)c2ccco2)cc1	33*	1	-5	-6	-5	-4
O=C(CSC1=NCCS1)Nc1ccc(S(=O)(=O)NC2CCCCC2)cc1	6	42*	-1	.	-3	1
CC(=O)c1cccc(-c2ccnc3c2CC(C(=O)Nc2cccc(NS(C)(=O)=O)c2)O3)c1 (stereo not drawn)	2	.	.	.	-1	.
CN(CC(=O)Nc1ncn[nH]1)S(=O)(=O)c1ccc(Cl)cc1	-2	0	-2	3	7	-7
O=C(N/N=C/c1ccc(O)c([N+](=O)[O-])c1)C(O)(c1ccccc1)c1ccccc1	35*	.	2	-3	-4	2
Cc1noc(/C=C/N(C)C)c1S(=O)(=O)N1CCCC(C(=O)Nc2ccc(F)cc2F)C1 (stereo not drawn)	39*	-3	-3	4	-6	-15
COc1cc(C(O)c2nc(-c3ccc(N(C)C)cc3)cs2)ccc1F (stereo not drawn)	10	.	.	.	-2	.
O=C(N/N=C/c1cccs1)c1ccc(NC(=O)c2ccccc2Cl)cc1	33*	0	-1	-3	0	1
O=C(CSC(=S)N1CCCC1)N/N=C/c1c(O)[nH]c(=S)[nH]c1=O	46*	.	1	3	6	-31
CCCCCn1c(=NC(=O)c2cccnc2)c(C#N)cc2c(=O)n3cccc(C)c3nc21	1	-1	1	-2	116*	6
SMILES	GDH-TPI counter	RecA splice inh	UGM FP inh	Mtb betalactam	Mtb FBA inh	Rv3671c inh
COC(=O)Cc1c(C)c2c(OCc3nn[nH]n3)cc(C)cc2oc1=O	24	-1	-1	-3	172*	0
CC1CC(=O)C2=C(C1)Nc1nc3ccccc3n1C2c1cccnc1 (stereo not drawn)	14	-1	-1	1	165*	-7
C/C(=N/Nc1ncc(Br)cn1)c1ccc(Br)cc1	7	-1	1	1	0	-1
C=C(C)C(=O)NC1=NN(c2ccccc2)C(=O)C1	-5	73*	0	-4	5	-29
COc1ccc(/C=C2\SC(=O)N(CCNC(=O)C3CC(=O)N(c4ccccc4)C3)C2=O)cc1 (stereo not drawn)	25	0	-2	2	-2	5
c1ccc(Nc2ccc(Nc3ccccc3)cc2)cc1	4	.	-1	62	-1	11
O=c1oc2ccccc2cc1-c1csc(NN=C2CCCCC2)n1	16	-3	1	-2	13	-3
COc1ccc(C2Nc3ccccc3C(=O)N2NS(C)(=O)=O)cc1OC (stereo not drawn)	5	-8	0	-2	25	6
CCn1c(-c2ccc(N(C)C)cc2)nc2ccccc21	17	2	4	2	+	2
Cc1c(C=O)c2ccccn2c1C(=O)c1ccccc1	7	2	.	-5	-3	-5
O=C(NCC1CCCCC1)c1ccc2nc([C@@H]3O[C@H](CO)[C@H](O)[C@H](O)[C@H]3O)[nH]c2c1	5	.	.	.	1	.
Cc1ccc(C2=N/C(=C\N3CCCCC3)C(=O)O2)cc1	62*	-5	0	0	-2	4
COCCN(CCOC)C(=O)COC(=O)c1cc([N+](=O)[O-])ccc1Cl	-10	-7	-1	42	-2	3
COc1ccc(CC(=O)NNC(=O)c2ccc(Br)o2)cc1	0	7	0	-3	-1	3
O=C1c2ccccc2NC(c2ccc(O)cc2)N1/N=C/c1ccc(O)cc1 (stereo not drawn)	32*	-4	-3	8	3	0
O=C(NC1CCCCC1)N(Cc1cc2cc3c(cc2[nH]c1=O)OCCO3)CC1CCCO1 (stereo not drawn)	36*	-2	4	-3	23	5
COC(=O)c1ccc(Oc2c(C)oc3c(CN4CCN(C)CC4)c(O)ccc3c2=O)cc1	22	-4	-2	?	+	0
COc1ccc(NC(=O)C2Cc3c(-c4cccc(NC(C)=O)c4)ccnc3O2)cn1 (stereo not drawn)	2	.	.	.	2	.
CSCCC(NC(=O)c1ccccc1)C(=O)NCCc1ccc2c(c1)OCCO2 (stereo not drawn)	12	.	1	-4	7	-5
N#Cc1ccccc1S(=O)(=O)N1CCN(C(=O)CCNS(=O)(=O)c2ccc(Cl)cc2)CC1	7	.	.	.	-3	.
N#Cc1c(-c2ccco2)cc(-c2ccccn2)nc1N	15	-26	0	15	194*	-7
CCn1cc(C(=O)NCCC(C)C)c(=O)c2cc(F)c(N3CCN(C(=O)c4ccco4)CC3)cc21	-3	-10	3	54	15	-12
O=C(O)c1ccccc1C(=O)c1ccc(F)c(F)c1	6	.	.	.	1	.
O=C1C=C(c2cccc(Br)c2)C[C@@H](c2ccc3c(c2)OCO3)C1	-7	.	-1	10	0	-7
CCOc1ccccc1CN1CCNC(=O)C1CC(=O)NCCCn1cccn1 (stereo not drawn)	1	-1	-1	-3	5	-3
CCOC(=O)C(=CNc1cc(C)ccc1[N+](=O)[O-])C(=O)OCC	10	1	0	3	-3	-6
C=CC(=O)Nc1cccc(Oc2ccnc3[nH]ccc23)c1	2	.	.	.	180*	.
CCOC(=O)c1cc2c(=O)n3cccc(C)c3nc2n(CC(C)C)c1=NC(=O)c1ccco1	13	i	-1	-7	+	6
